Measurements reported in PubChem BioAssay (NCATS).
The source made the active and inactive calls. Calls follow the shape of the dose curve; as a rule, active = well fitted curve in the direction sought with a large enough effect (not every such curve was filed as active); inconclusive = small, poorly fitted or top-dose-only effect, or effect the other way, or another doubt; inactive = no such curve, though single readings can be large or run the other way. Residues, ends and D or L forms follow the SMILES beside them. *: point of attachment. Cbz = O=C(OCc1ccccc1)*

Molecular target: Pyruvate kinase PKM (Homo sapiens) (UniProt P14618)
Assay: qHTS Assay for Activators of Human Muscle Pyruvate Kinase (AID 954);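 also: 0% = uninhibited enzyme and -100% = no enzyme or full thiadiazolimine inhibition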
Conditions: purified human muscle pyruvate kinase, luciferase-coupled luminescence, 1 h; series mostly up to 57.5 µM; activity change, negative = inhibition: at the top concentration
Method: NIH Molecular Libraries Screening Centers Network [MLSCN]
NIH Chemical Genomics Center [NCGC]
Wael M. Rabeh, Lyudmila Nedyalkova and Hee-Wan Park [Structural Genomics Consortium, 100 College St. Toronto, Ontario, Canada]
Human pyruvate kinase muscle 2 enzyme was supplied as a highly purified (>95% pure) preparation by the Structural Genomics Consortium in Toronto (Ontario, Canada) and was assayed for its ability to generate ATP from ADP using phosphoenolpyruvate (PEP) as a substrate. ATP generation was detected in a coupled reaction by luciferase-mediated luminescence, an ATP-dependent process. Pyruvate kinase substrates, PEP and ADP, were present in the assay at Km and approximately […]-fold below Km respectively. The enzyme was assayed at an intermediate level of activity to screen for inhibitors and activators.
NCGC Assay Protocol Summary:
Three uL of substrate mix (final concentration, 50 mM imidazole pH 7.2, 50 mM KCl, 7 mM MgCl2, 0.5 mM PEP, 0.1 mM ADP, 0.01% Tween 20, 0.05% BSA) was dispensed into 1536 well plates. 23 nL of compound were delivered by a pin tool and 1 uL of enzyme mix (final concentration, 0.1 nM pyruvate kinase, 50 mM imidazole pH 7.2, 0.05% BSA) was added. Plates were incubated at room temperature for 1 hour. Two uL of detection and kinase stop mix (PKLight, Cambrex) was added, the plates centrifuged, and luminescence read by a ViewLux (Perkin Elmer) at 5 second exposure/plate. Data were normalized to the uninhibited and AC100 inhibition (no enzyme or 110 uM N-methyl-2,3-diphenyl-1,2,4-thiadiazol-5-imine; CID: 682802; LOPAC-S-4063). To monitor activation, 0.3 nM pyruvate kinase was included in one control column.

Chain of Pyruvate kinase PKM (Homo sapiens) (P14618 whole entry, looked up): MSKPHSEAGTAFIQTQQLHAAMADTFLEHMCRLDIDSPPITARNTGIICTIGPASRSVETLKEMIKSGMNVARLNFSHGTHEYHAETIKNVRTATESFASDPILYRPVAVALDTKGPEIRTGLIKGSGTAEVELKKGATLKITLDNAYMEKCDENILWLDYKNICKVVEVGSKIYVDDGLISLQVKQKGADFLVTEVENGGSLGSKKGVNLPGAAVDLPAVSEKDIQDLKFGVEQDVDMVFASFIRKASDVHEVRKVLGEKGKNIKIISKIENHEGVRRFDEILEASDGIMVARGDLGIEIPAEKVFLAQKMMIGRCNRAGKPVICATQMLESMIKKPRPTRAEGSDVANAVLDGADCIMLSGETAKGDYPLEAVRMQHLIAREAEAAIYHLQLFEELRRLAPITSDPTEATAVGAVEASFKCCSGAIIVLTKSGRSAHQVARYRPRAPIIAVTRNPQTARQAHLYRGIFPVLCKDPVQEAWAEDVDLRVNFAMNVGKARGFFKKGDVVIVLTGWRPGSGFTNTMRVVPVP

| Compound | activity change, negative = inhibition | outcome |
| --- | --- | --- |
| O=C(O)C1=CCCN(CCON=C(c2ccccc2)c2ccccc2)C1 | -29.8% (inactive) | – |
| O=C(N[C@@H](Cc1ccccc1)C(=O)CCl)OCc1ccccc1 | 4.14% (inactive) | – |
| COc1ccc(C(=O)NCc2cccnc2)cc1C(=O)NCc1cccnc1 | -24.7% (inactive) | – |
| C[C@H](O)C(=O)C1=Nc2c(nc(N)[nH]c2=O)NC1 | -13.3% (inactive) | – |
| O=C(O)C1CCNCC1 | -18.6% (inactive) | – |
| N=C(N)SCCN | 4.32% (inactive) | – |
| NCCCCN | 11.3% (inactive) | – |
| CC(C)[C@H](NC(=O)OCc1ccccc1)C(=O)N[C@H](C=O)Cc1ccccc1 (Cbz-Val-Phe-aldehyde) | 4.72% (inactive) | – |
| CCCn1c(=O)c2c(ncn2C)n(CCC)c1=O | -12.4% (inactive) | – |
| COc1ccc2c(c1)c(CC(=O)O)c(C)n2Cc1ccc(Cl)cc1 | -32.9% (inactive) | – |
| CC(=O)NNC(=O)N1Cc2ccccc2Oc2ccc(Cl)cc21 | -24.1% (inactive) | – |
| Cn1c(=O)[nH]c2ncn(C)c2c1=O | -2.93% (inactive) | – |
| CNc1cc(NS(=O)(=O)c2ccc(N)cc2)nc(NC)n1 | 1.33% (inactive) | – |
| [Li+] | 0.342% (inactive) | – |
| COc1cc(/C=C(\C#N)C(=O)c2ccc(O)c(O)c2)cc(I)c1O | -2.94% (inactive) | – |
| COc1ccccc1N1CCN(CCN(C(=O)c2ccc(F)cc2)c2ccccn2)CC1 | -6.1% (inactive) | – |
| CCCOC(=O)c1c(-c2ccccc2)nc(CC)c(C(=O)SCC)c1CCC | -21.7% (inactive) | – |
| Cn1c(=O)c2[nH]c(C3CCCC3)nc2n(C)c1=O | 11.7% (inactive) | – |
| CN1CCN(c2nc3cc(C(F)(F)F)ccc3n3cccc23)CC1 | -18.1% (inactive) | – |
| N[C@@H](Cc1ccc(O)c(I)c1)C(=O)O | -12.7% (inactive) | – |

| Compound | activity change, negative = inhibition | outcome |
| --- | --- | --- |
| O=c1[nH]c2cc(Cl)ccc2c(O)c1-c1ccc(Oc2ccccc2)cc1 | -7.38% (inactive) | – |
| Nc1ncnc2c1c(-c1ccc(Oc3ccccc3)cc1)cn2C1CCCC1 | -21.5% (inactive) | – |
| O=C1Cc2c([nH]c3ccc(Br)cc23)-c2ccccc2N1 | -32.1% (inactive) | – |
| Nc1nc2[nH]c(=O)cnc2c(=O)[nH]1 | -2.82% (inactive) | – |
| O=c1onc2n1-c1cc(Br)ccc1OC2 | -29.6% (inactive) | – |
| Nc1ccc(-c2ccc3ccccc3n2)cc1 | -76% (inactive) | – |
| CCSC(=N)N | -9.85% (inactive) | – |
| N[C@@H](Cc1c[nH]c2ccccc12)C(=O)O | -25.2% (inactive) | – |
| CN[C@H](CC(=O)O)C(=O)O | -18.3% (inactive) | – |
| CC(N)=O | -8.8% (inactive) | – |
| O=c1[nH]ccc2c(O)cccc12 | -18.7% (inactive) | – |
| COc1ccccc1N1CCN(CCCCNC(=O)c2ccc3ccccc3c2)CC1 | -9.27% (inactive) | – |
| CCN(CC)CCCCCCCCOC(=O)c1cc(OC)c(OC)c(OC)c1 | -26.9% (inactive) | – |
| CCCCCCCCCCCCCCC[C@H](O)[C@H](N)CO | -4.81% (inactive) | – |
| CC(C)Cn1c(=O)n(C)c(=O)c2[nH]cnc21 | -5.47% (inactive) | – |
| N[C@@H](CS(=O)O)C(=O)O | 8.22% (inactive) | – |
| CCCCCCN(CCCCCC)C(=O)Cc1c(-c2ccc(F)cc2)[nH]c2ccccc12 | -10.9% (inactive) | – |
| CC(C)NC[C@H](O)COc1ccc(CC(N)=O)cc1 | – | inactive |
| O=C(O)/C(=C/c1c(C(=O)O)[nH]c2cc(Cl)cc(Cl)c12)c1ccccc1 | -9.78% (inactive) | – |
| O=C(O)c1ccccc1Nc1cccc(OCc2ccc3ccccc3n2)c1 | -26.2% (inactive) | – |
